According to paper PMC4552634, “A New Set of Chemical Starting Points with Plasmodium falciparum Transmission-Blocking Potential for Antimalarial Drug Discovery” (PLoS ONE, 2015):
In all, about 13,000 compounds went through this assay and about 3,200 (25%) showed an effect of 50% or more. The list shows a part of the results.

tested on: P. falciparum stage V gametocytes; design: BacTiter-Glo ATP luminescence viability of purified stage V gametocytes in 384-well plates, per cent inhibition versus DMSO; conditions: 48 h, 5 µM; inhibitor

Row | SMILES | % Inhibition
1 | c1ccc(Oc2ccc(Nc3nc(NCCc4cnc[nH]4)nc(NC4CCCC4)n3)cc2)cc1 [TCMDC-139745] | 20.05%
2 | COc1cc(NCC(O)CNc2cc(Cl)nc3ccccc23)nc2ccccc12 (centres unmarked) [TCMDC-139359] | 31.96%
3 | Oc1ccc2[nH]cc(C3CCN(CCCCCCCCCN4CCC(c5c[nH]c6ccc(O)cc56)CC4)CC3)c2c1 [TCMDC-139003] | 74.24%
4 | O=C(Nc1ccc(-c2cccc(-c3nc4ccc(C(F)(F)F)cc4[nH]3)c2)cc1)c1ccoc1 [TCMDC-136845] | 54.13%
5 | O=C(/C=C/c1ccc(C(F)(F)F)cc1)NCCCCCN1CCCN(C(=O)Nc2ccc(Cl)cc2)CC1 [TCMDC-136106] | -46.09%
6 | CN(CCCCCNC(=O)/C=C/c1ccc(Cl)c(Cl)c1)CCCCc1c[nH]c2ccccc12 [TCMDC-139328] | -28.14%
7 | CC[C@H]1CN2CC[C@@H]1C[C@H]2[C@H](O)c1cc(N2CCCC(C)(C)C2)nc2ccc(OC)cc12 [TCMDC-141423] | 67.35%
8 | COc1ccc2ccccc2c1C=NNc1ccnc2cc(Cl)ccc12 [TCMDC-123949] | -70.44%
9 | C=CCc1cc(Cc2cnc(N)nc2N)c2ccc(C)nc2c1O [TCMDC-137628] | -3.473%
10 | Cc1ccc(C)c(CC(=O)N2CCC(n3c(C)nc4ccc(F)cc43)CC2)c1 [TCMDC-124790] | 89.97%
11 | O=C(NCCc1ccc(Cl)c(Cl)c1)C1CCCN(C(=O)c2ccc(O)c(-c3ccc(Cl)c(Cl)c3)c2)C1 (stereo not drawn) [TCMDC-140892] | -3.917%
12 | O=C(/C=C/c1ccc(Cl)c(Cl)c1)NCCCCCN1CCC(NC(=O)Nc2cc(Cl)nc(Cl)c2)CC1 [TCMDC-135889] | -21.96%
13 | COc1ccc(-c2ccccc2OCCCNc2nc(NCCc3ccc(O)cc3)nc(N3CCNCC3)n2)cc1 [TCMDC-134136] | 51.13%
14 | Clc1cnc2ccc3c(c2c1CCN1CCC(NCc2cc4c(cn2)OCCO4)CC1)OCCO3 [TCMDC-134566] | 24.75%
15 | CCNc1cc(C(=O)N[C@@H](Cc2ccccc2)[C@H](O)CNCc2cccc(OC)c2C)cc(N2CCCCS2(=O)=O)c1 [TCMDC-132413] | 37.46%
16 | CCCNC(=O)CN1CN(c2ccccc2)C2(CCN(C(=O)c3ccc(C(C)(C)C)cc3)CC2)C1=O [TCMDC-125173] | -65.45%
17 | Cc1cc(C)cc(-n2c(C)cc(/C=C3\SC(=Nc4ccc(Cl)cc4)NC3=O)c2C)c1 [TCMDC-124103] | 64.96%
18 | CC(Cc1ccc(C(=O)N2CCN(C(=O)c3ccc(CC(C)NCCc4cccc(Cl)c4)cc3)CC2)cc1)NCCc1cccc(Cl)c1 (centres unmarked) [TCMDC-139613] | 105.5%
19 | CC1CN(c2ccc(NC(=O)c3ccsc3)cc2C(=O)N2CCN(Cc3ccc(C(C)(C)C)cc3)CC2)CC(C)O1 (centres unmarked) [TCMDC-139281] | 17.04%
20 | COc1ccc(CCNCCCCNCCc2ccc(OC)c3ccccc23)c2ccccc12 [TCMDC-137961] | 106.4%
21 | O=C(NCc1ccccc1)Nc1ccc(-c2ccc(-c3nc4ccc(C(F)(F)F)cc4[nH]3)cc2)cc1 [TCMDC-133157] | -8.983%
22 | CCOc1ccc(Nc2cc(C)nc(Nc3ccc(OCC)cc3)n2)cc1 [TCMDC-125772] | -32.28%
23 | CN(CCCCCN1CCC(NC(=O)Nc2ccc(C(F)(F)F)cc2)C1)C(=O)/C=C/c1ccc(Cl)c(Cl)c1 (centres unmarked) [TCMDC-139531] | 79.06%
24 | COCCNCc1cccc(-c2ccc3c(Nc4ccc(Oc5cccnc5)cc4)ccnc3c2)c1 [TCMDC-138487] | 75%
25 | O=C(C=Cc1ccc(Cl)c(Cl)c1)NCCCCCN1CCCC(CCCNS(=O)(=O)c2cccc3cccnc23)C1 (stereo not drawn) [TCMDC-139594] | 96.79%
26 | O=C(Nc1ccc(Cn2ncc(N3CCCNCC3)c(Cl)c2=O)cc1)Nc1cc(C(F)(F)F)cc(C(F)(F)F)c1 [TCMDC-133327] | -39.39%
27 | CCCCOc1ccc(CNCCCCCCNCc2ccc(OCCCC)c3ccccc23)c2ccccc12 [TCMDC-137281] | 121.9%

Row | SMILES | % Inhibition
28 | O=C(N[C@@H](Cc1ccccc1)[C@H](O)CNC1CCCCC1)c1cc(C2CCCC2)cc(N2CCCC2=O)c1 [TCMDC-138869] | 29.86%
29 | CCc1ccc(CN2CCC(NC(=O)c3ccc(-c4ccccc4F)s3)CC2)cc1 [TCMDC-134343] | -3.563%
30 | O=c1cc(NCCCNCc2ccc(C(F)(F)F)cc2F)[nH]c2ccccc12 [TCMDC-139427] | 7.285%
31 | Cc1nc(-c2cccc3c(NC(=O)Nc4ccc5nccc(N6CCN(C)CC6)c5c4)cccc23)no1 [TCMDC-139340] | 66.85%
32 | COc1cc2nc(N3CCC(CNC(=O)c4cccc5cccnc45)CC3)nc(N)c2cc1OC [TCMDC-138181] | 14.63%
33 | O=C(Nc1cccc(-c2ccc(CN3CCCC3)cc2)c1)c1ccc(Cl)cc1 [TCMDC-132630] | 10.82%
34 | Nc1ncc(-c2ccc(Br)cc2)c(N)n1 [TCMDC-125524] | -3.505%
35 | COc1cc(CCNc2nc(NCc3cccc4ccccc34)nc(N3CCC(N)CC3)n2)ccc1O [TCMDC-133444] | -7.002%
36 | Cc1ccc(Nc2ccnc3ccc(C(F)(F)F)cc23)cc1O [TCMDC-138307] | -31.91%
37 | COc1ccc(-c2cnc3[nH]cc(-c4ccc(C(=O)O)cc4)c3c2)cn1 [TCMDC-136213] | 14.9%
38 | Cc1cc2[nH]c(-c3ccc(C(=O)NCCCN4CCN(c5cccc(Cl)c5)CC4)cc3F)nc2cc1Cl [TCMDC-140029] | -4.793%
39 | Cn1nccc1C(=O)NCCNCc1cccc(-c2cccc(-c3nc4cc(C(F)(F)F)ccc4[nH]3)c2)c1.O=C(O)C(F)(F)F [TCMDC-133008] | 12.04%
40 | CN1CCN(c2cc(-c3cccnc3)nc(-c3ccncc3)n2)CC1 [TCMDC-125593] | 52.46%
41 | CN1CCN(c2ccc(CNc3ccc4ncc(-c5cccc(OC(F)(F)F)c5)n4n3)cc2)CC1 [TCMDC-136690] | 11.23%
42 | CCCC(C)N(Cc1ccc(C(C)(C)C)cc1)C(=O)c1cccc(OC)c1 (centres unmarked) [TCMDC-139783] | -10.58%
43 | OCCC1CCN(Cc2ccc(-c3ccc(-c4nc5ccccc5[nH]4)cc3)cc2)CC1 [TCMDC-133905] | -1.76%
44 | CC(C)(C)OC(=O)NCc1ccc(Nc2nnc(-c3cccc(C(=O)NCc4cc(C(F)(F)F)cc(C(F)(F)F)c4)c3)o2)cc1 [TCMDC-135229] | 97.34%
45 | O=S(=O)(NCCN1CCCC1)c1ccc(-c2ccc(CNC3Cc4ccccc4C3)cc2)s1 [TCMDC-132234] | 69.5%
46 | COc1ccc(Nc2ncc3c(-c4ccc(NC(=O)c5cccc(C(F)(F)F)c5)cc4)c[nH]c3n2)cc1OC [TCMDC-138863] | -42.22%
47 | COc1ccccc1N1CCN(CCCCNC(=O)c2ccc(NC(=O)c3ccc4ccccc4c3)cc2)CC1 [TCMDC-138109] | -15.04%
48 | CCOC(=O)N1CCN(CCCCNc2c3ccc(Cl)cc3nc3ccc(OC)cc23)CC1.Cl [TCMDC-137579] | 70.35%
49 | CN1CCN(CCCN(Cc2ccc(-c3cccc(CNCc4ccc5c(c4)OCO5)c3)cc2)C(=O)CCC2CCCC2)CC1 [TCMDC-140751] | 61.11%
50 | O=C(/C=C/c1ccc(Cl)c(Cl)c1)NC1CCC(CN2CCC(c3c[nH]c4ccccc34)C(O)C2)CC1 (centres unmarked) [TCMDC-139645] | -15.82%
51 | CC1(C)N=C(N)N=C(N)N1OCc1cccc(Cl)c1Cl [TCMDC-131612] | 37.87%
52 | COc1ccc(-c2ccc(NC(=O)c3cccc(C#N)c3)cc2)cc1CN1CCN(C)CC1 [TCMDC-132532] | 1.481%
53 | O=C(N[C@@H](Cc1ccccc1)C(=O)NC1CCCc2ccccc21)c1ccc(O)c(-c2ccc(Cl)c(Cl)c2)c1 (some centres unmarked) [TCMDC-140868] | 35.62%
